Experimental data published in PubChem BioAssay (NCI).
About 83,000 compounds went through this panel and 20% of them were active in at least one assay; those are over-represented in the sample as a whole.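 A percent growth of 40 corresponds to 60% growth inhibition; 0 means no net growth; -100 means all cells died. Active threshold: below 10.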 A number with no mark means an inactive call. Active and inactive are the calls of the source.

Assays:
Test in all cases: NCI-60 one-dose screen, 48 h (100 = growth as untreated, 0 = no growth, -100 = all killed)
Settings in all cases: 10 µM unless noted
NCI-H23 lung = system: NCI-H23 lung
NCI-H226 lung = system: NCI-H226 lung
HOP-62 NSCLC = system: HOP-62 NSCLC
NCI-H460 lung = system: NCI-H460 lung
HOP-92 NSCLC = system: HOP-92 NSCLC
NCI-H522 lung = system: NCI-H522 lung
A549/ATCC NSCLC = system: A549/ATCC NSCLC
786-0 renal = system: 786-0 renal
COLO 205 colon = system: COLO 205 colon
DU-145 prostate = system: DU-145 prostate
K-562 leukemia = system: K-562 leukemia
MALME-3M melanoma = system: MALME-3M melanoma
MDA-MB-231 breast = system: MDA-MB-231 breast
RXF 393 renal = system: RXF 393 renal
SF-268 CNS = system: SF-268 CNS
SF-295 CNS = system: SF-295 CNS
SF-539 CNS = system: SF-539 CNS
UACC-257 melanoma = system: UACC-257 melanoma
M14 melanoma = system: M14 melanoma

Row | Compound | growth (NCI-H23 lung) | growth (NCI-H226 lung) | growth (HOP-62 NSCLC) | growth (NCI-H460 lung) | growth (HOP-92 NSCLC) | growth (NCI-H522 lung) | growth (A549/ATCC NSCLC) | growth (786-0 renal) | growth (COLO 205 colon) | growth (DU-145 prostate) | growth (K-562 leukemia) | growth (MALME-3M melanoma) | growth (MDA-MB-231 breast) | growth (RXF 393 renal) | growth (SF-268 CNS) | growth (SF-295 CNS) | growth (SF-539 CNS) | growth (UACC-257 melanoma) | growth (M14 melanoma)
1 | Oc1c(CN2CCC(N3CCOCC3)CC2)cc(Cc2cc(CN3CCC(N4CCOCC4)CC3)c(O)c3ncccc23)c2cccnc12 | 40.8% | 2.53% (active) | 19.4% | 10.5% | 41.7% | 15.4% | 18.5% | 25.5% | 9.1% (active) | 34.5% | 11.1% | 56.1% | 8.58% (active) | 53.5% | 25.5% | -21.1% (active) | 6.51% (active) | 64.5% | 11.3%
2 | CCN1CCN(CCNc2nccc(-c3c(-c4ccc(F)c(O)c4)nc4occn34)n2)S1(=O)=O | 14% | 6.71% (active) | 33.7% | 34.9% | 68.5% | -3.38% (active) | 23% | 56.7% | 29% | 26.8% | 10.3% | 26.4% | 73.2% | 25.8% | 28% | 28.9% | 75.9% | 43.6% | 21.6%
3 | Cc1[nH]n(-c2cccc(Cl)c2)c(=O)c1/C=C1\C=c2ccccc2=CC1=O | -1.95% (active) | 1.04% (active) | -57.9% (active) | 79% | -2.07% (active) | -11.3% (active) | 60.4% | -46.8% (active) | -83.5% (active) | 35.4% | 99.1% | 59% | 4.08% (active) | -76.9% (active) | 47.2% | 25.6% | 72.3% | 80% | 18.2%
4 | CCCCCCCCCCOC(=O)c1nn(C(C)=O)c2cc(C)c(C)cc12 | 96.3% | 87.8% | 94.5% | 101% | 68.5% | 75.1% | 83.8% | 94.6% | 102% | 106% | 95.2% | 104% | 105% | 104% | 102% | 96% | 97.6% | 96.3% | –
5 | O=c1cc(CNc2cc(F)cc(F)c2)c2ccc(I)cc2[nH]1 | 46.3% | 68.6% | 37.5% | 18.5% | 54% | 15.6% | 38.6% | 43.7% | 33.7% | 38.4% | 9.97% (active) | 38.9% | 60.6% | 15.1% | 46.9% | 30.9% | -12.6% (active) | 53.4% | 20%
6 | Cc1cc(O)c(=O)cc2c1C[C@H]1CC(C)(C)/C=C/C[C@]3(C)Oc4cc(=O)c(O)cc(C)c4C[C@H]3C[C@H](O)[C@@]1(C)O2 | -16.7% (active) | 11.9% | 0.636% (active) | -6.53% (active) | 2.97% (active) | -24.9% (active) | -7.87% (active) | -1.45% (active) | -14.7% (active) | 22.3% | 1.9% (active) | 0.782% (active) | 13.5% | 19.8% | 18.5% | 3.52% (active) | 6.95% (active) | -6.56% (active) | -34% (active)
7 | CC1(C)CC(=O)C2=C(C1)C(c1ccc(Cl)cc1)n1ncc(C#N)c1N2 (configuration not stated) | 99.6% | 94.8% | 104% | 106% | 99.3% | 85.7% | 101% | 98.9% | 109% | 108% | 106% | 102% | 93.6% | 107% | 103% | 101% | 87.6% | 101% | 108%
8 | CNCC[C@H](Oc1cccc2ccccc12)c1cccs1 | 80.6% | 96.7% | 128% | 104% | 52.5% | 81.4% | 96.4% | 82.9% | 102% | 115% | 54.7% | 113% | 7.37% (active) | 72.3% | 88.2% | 94.1% | 97.5% | 90.1% | 104%
9 | Cc1ccccc1N1CCN(C(=S)c2ccccc2)CC1 | 81.3% | 92.1% | 95.2% | 92.4% | 97.9% | 47.8% | 87.4% | 103% | 106% | 114% | 107% | 103% | 93.9% | 96.6% | 105% | 69.5% | 94.7% | -18% (active) | 101%
10 | C=C1C(=O)O[C@H]2[C@H]1CC/C(COC(=O)NCc1ccc(Cn3c(=O)sn(-c4ccccc4)c3=O)cc1)=C\CC[C@@]1(C)O[C@@H]21 | 91.7% | 55.1% | 126% | 81.3% | 10.3% | -70.6% (active) | 114% | 39.7% | 3.5% (active) | 23.3% | 1.19% (active) | -9.16% (active) | 47.2% | 6.99% (active) | 46.6% | 108% | 29% | 68.3% | 14.4%
11 | COc1ccc2c(c1)CC[C@@H]1[C@@H]2CC[C@]2(C)c3c(cc(C#N)c4c3sc3ccccc34)C[C@@H]12 | 99.4% | 99.2% | 99.5% | 115% | 62.4% | 96.5% | 106% | 111% | 110% | 121% | 88.5% | 108% | 107% | 106% | 100% | 103% | 105% | 99.9% | 161%
12 | CNCCCNc1nc2ccccc2c2c(=O)c3cc(Cl)ccc3sc12 | 70.1% | 101% | 60.5% | -70.5% (active) | 9.37% (active) | 17.6% | 17.8% | 52.7% | -84.4% (active) | -8.94% (active) | -70.1% (active) | 17.6% | -58.8% (active) | 61.1% | 53.8% | 62.6% | 70.8% | 92.8% | -57.2% (active)
13 | COC1/C=C/OC2(C)Oc3c(C)c(O)c4c(O)c(c(/C=N/N(c5ccccc5)c5ccccc5)c(O)c4c3C2=O)NC(=O)C(C)=C/C=C/C(C)C(O)C(C)C(O)C(C)C(OC(C)=O)C1C (configuration not stated) | 64.3% | -47.9% (active) | 73.1% | 56.5% | 79% | 37.6% | 57% | 106% | 8.26% (active) | 90.1% | 72.4% | 111% | 90.9% | -53.5% (active) | 80.7% | 65.1% | 89.8% | 75.8% | 95.7%
14 | CCCn1c(=S)sc2c(NNC(C)=O)nc(C)nc21 | 99.3% | 97.1% | 78.3% | 101% | 89.4% | 90.9% | 89.1% | 92.2% | 126% | 134% | 68.8% | 101% | 103% | 98.5% | 111% | 121% | 90.6% | 91.7% | 108%
15 | O=C1C(Cl)=C(Nc2ccccc2)C(=O)c2ccccc21 | -34.3% (active) | 95.5% | 101% | 81.1% | -94.4% (active) | -86.2% (active) | 90.8% | 31.9% | 14% | 87.3% | -14.8% (active) | -79.5% (active) | -67.5% (active) | -89.3% (active) | -45.7% (active) | 90% | 44.9% | -79% (active) | -69.4% (active)
16 | COc1cc2ncnc(Nc3ccc(F)c(Cl)c3)c2cc1OCC(=O)N1CCOCC1 | 90.7% | 102% | 98.1% | 99.5% | 92.1% | 33% | 74.8% | 78.5% | 106% | 57.3% | 88.4% | 98.2% | 108% | 107% | 75.3% | 90.6% | 97.7% | 106% | 90.4%
17 | CC1=C2CC/C(C)=C/CC[C@]3(C)O[C@H]3CC/C(C)=C/[C@H]2OC1 | 97.3% | 109% | 107% | 107% | 94.6% | 87% | 90.5% | 92% | 104% | 110% | 87.5% | 112% | 96.5% | 126% | 105% | 91% | 95.1% | 98.3% | 103%
18 | C[C@@H]1NC(=O)[C@H](Cc2ccccc2)N(Cc2cccnc2)C1=O | 101% | 90.4% | 94.8% | 102% | 84.7% | 95.9% | 94.6% | 90.3% | 105% | 108% | 89% | 101% | 97.3% | 108% | 104% | 97% | 101% | 91.7% | 93.8%
19 | CCCCO[C@@H]1C=C2[C@H]3CC(C)(C)C(=O)C[C@]3(C(=O)O[C@@H]3O[C@H](CO[C@@H]4O[C@H](CO)[C@@H](OC5OC(C)C(O)C(O)C5O)[C@H](O)[C@H]4O)[C@@H](O)[C@H](O)[C@H]3O)CC[C@@]2(C)[C@]2(C)CC[C@H]3C(C)(C)C(=O)CC[C@]3(C)[C@@H]12 (some centres not stated) | 60.3% | 45.6% | 76.1% | 91.8% | 2.25% (active) | 67.9% | 84.8% | 29.5% | 97.2% | 97.9% | 90.5% | 34.2% | 73.2% | 63.2% | 47.2% | 92.8% | 60.1% | 49.1% | 40.5%
20 | CCCOC(=O)Nc1nc2ccc(SCC)cc2s1 | 91.9% | 92.9% | 81.4% | 79.6% | 96.1% | 65.6% | 80.5% | 93.9% | 72.2% | 94.6% | 26.2% | 77.9% | 82.9% | 95.8% | 92.8% | 80.8% | 80.9% | 96.4% | 46.5%
21 | O=C(NCCNC(c1ccccc1)C(NCCNC(=O)c1ccccc1)c1ccccc1)c1ccccc1 (configuration not stated) | 83.3% | 100% | 104% | 59.6% | 84.8% | 69.4% | 106% | 106% | 106% | 19.8% | 81.6% | 101% | 98% | 72.9% | 99.7% | 81.8% | 103% | 96.9% | 86.3%
22 | CS(=O)/C(C#N)=C\C=C\c1cccc(Cl)c1 (configuration not stated) | -7.77% (active) | 36.1% | 17.1% | 3.71% (active) | -5.77% (active) | -9.88% (active) | 20% | 19.2% | -22% (active) | 23.1% | 10.3% | 34.7% | 40.6% | 49.5% | 17.2% | 32.5% | 17.7% | 31.9% | -3.44% (active)
